“And” between values parts separate entries of the source, which are not always exact repeats. Equal values may be shown once. Where a name gives a salt, the structure may show the parent alone.

The first test concerns Plasmodium falciparum NF54/iGP1_RE9H ulg8 stage V gametocytes. Kind of test: gametocyte viability (luciferase signal relative to DMSO control) (% of DMSO control); higher = less gametocytocidal activity, active = 50 or less. The following applies: concentration: 1 µM; exposure time: 72 h. In a few lines:
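NF54/iGP1_RE9Hulg8 stage V gametocytes (day 12; ~2.5% gametocytemia, 3% hematocrit) were incubated with compounds at 10 µM or 1 µM final, in one well each, for 72 h at 37 °C in medium with 0.5% Albumax II. Luminescence after D-luciferin addition was read on an IVIS Lumina II. Viability refers to the mean of plate DMSO vehicle wells.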
Consider `COc1cc2c(Oc3ccc4[nH]c(C)cc4c3F)ncnc2cc1OCCCN1CCCC1` [Cediranib (AZD2171)], for which the gametocyte viability was 88.6 (inactive). Regarding `Cn1cc(C2=C(c3cn(CCCSC(=N)N)c4ccccc34)C(=O)NC2=O)c2ccccc21` [Ro 31-8220 mesylate], the gametocyte viability is 123 (inactive). Still for that read-out and setting: in the case of `CN1CC[C@H](c2c(O)cc(O)c3c(=O)cc(-c4ccccc4Cl)oc23)[C@H](O)C1` [Flavopiridol (Alvocidib)] it was 99.8 (inactive); in that of `FC(F)(F)c1ccc(/C=C/c2nc(COc3ccc(CCCCn4ccnn4)cc3)co2)cc1` [Mubritinib (TAK 165)], 95.1 (inactive); in that of `NC(=O)c1ccc(N(C(N)=O)c2c(F)cccc2F)nc1-c1ccc(F)cc1F`, 99.2 (inactive). Still for that read-out and setting: in the case of `O=C(NC1CCNCC1)c1n[nH]cc1NC(=O)c1c(Cl)cccc1Cl` it was 99.2 (inactive).

Turning to `Cc1cc(C(C)Nc2ccccc2)c2nc(N3CCOCC3)cc(=O)n2c1` (centres undefined), the gametocyte viability was 90.1 (inactive). On the same count and under the same terms, in the case of `CCCNC(=O)Nc1ccc(Oc2ncnc3cc(OC)c(OC)cc23)cc1Cl` it was 97.6 (inactive); in that of `Cc1c(CN2CCN(C(=O)[C@H](C)O)CC2)sc2c(N3CCOCC3)nc(-c3cnc(N)nc3)nc12`, 106 (inactive).

Staying with this test, now noted: concentration: 10 µM; exposure time: 72 h.
`N#C/C(=C\c1ccc(O)c(O)c1)C(=O)Nc1ccccc1`: the gametocyte viability is 104 (inactive).

Consider `C[S+]([O-])c1ccc(-c2nc(-c3ccc(F)cc3)c(-c3ccncc3)[nH]2)cc1` (centres undefined), for which the gametocyte viability is 109 (inactive) and 105 (inactive). As for `Cc1nc(N)sc1-c1ccnc(Nc2ccc(N3CCOCC3)cc2)n1`, the gametocyte viability is 108 (inactive). On the same count and under the same terms, to `C=CC(=O)N1CCC[C@@H](n2nc(-c3ccc(Oc4ccccc4)cc3)c3c(N)ncnc32)C1` belongs 104 (inactive); to `CNC(=O)c1cc(Oc2ccc(NC(=O)Nc3cc(C(C)(C)C)nn3-c3ccc4ncccc4c3)c(F)c2)ccn1` [DCC-2036 (Rebastinib)], 107 (inactive); to `CC(=O)Nc1nc(C)c(-c2ccc(Cl)c(S(=O)(=O)NCCO)c2)s1`, 13.6 (active). Still for that read-out and setting: to `NC(N)=NCCNS(=O)(=O)c1cccc2cnccc12` belongs 107 (inactive).

For the molecule `CC(C)n1nc(-c2cc3cc(O)ccc3[nH]2)c2c(N)ncnc21`, the gametocyte viability is 103 (inactive). The same measure, in the same setting: to `CO[C@H]1C[C@@H]2CC[C@@H](C)[C@@](O)(O2)C(=O)C(=O)N2CCCC[C@H]2C(=O)O[C@H]([C@H](C)C[C@@H]2CC[C@@H](O)[C@H](OC)C2)CC(=O)[C@H](C)/C=C(\C)[C@@H](O)[C@@H](OC)C(=O)[C@H](C)C[C@H](C)/C=C/C=C/C=C/1C` [Rapamycin (Sirolimus)] belongs 79.7 (inactive).

Take `COc1ccc(-c2cc3c(C)nc(N)nc3n([C@H]3CC[C@H](OCCO)CC3)c2=O)cn1`: the gametocyte viability is 84.2 (inactive).

As to `S=C(NCc1ccc2c(c1)OCO2)N1CCN(c2ncnc3c2oc2ccccc23)CC1` [Amuvatinib (MP-470)], the gametocyte viability is 110 (inactive). For `Nc1ncnc2c1c(I)cn2[C@@H]1O[C@H](CO)[C@@H](O)[C@H]1O` [5-Iodotubericidin], the gametocyte viability is 113 (inactive). With `CNC(=O)c1cc(Oc2ccc(NC(=O)Nc3ccc(Cl)c(C(F)(F)F)c3)c(F)c2)ccn1` [Regorafenib (BAY 73-4506)], the gametocyte viability was 99.1 (inactive).

Regarding `Cc1cc2ncc(-c3ccccc3)nc2cc1C`, the gametocyte viability is 70.6 (inactive). For `O=P(O)(O)C(O)c1ccc2ccccc2c1` (centres undefined) [Hydroxy-2-naphthalenylmethylphosphonic acid], the gametocyte viability was 90.5 (inactive).

Turning to `CC(C)(C)c1cc(NC(=O)Nc2ccc(-c3cn4c(n3)sc3cc(OCCN5CCOCC5)ccc34)cc2)no1` [Quizartinib (AC220)], the gametocyte viability was 85.9 (inactive). Still for that read-out and setting: in the case of `C=CC(=O)Nc1cccc(Oc2nc(Nc3ccc(N4CCN(C)CC4)cc3)ncc2Cl)c1` it was 72.5 (inactive); in that of `CO[C@H]1C[C@@H]2CC[C@@H](C)[C@@](O)(O2)C(=O)C(=O)N2CCCC[C@H]2C(=O)O[C@H]([C@H](C)C[C@@H]2CC[C@@H](OCCO)[C@H](OC)C2)CC(=O)[C@H](C)/C=C(\C)[C@@H](O)[C@@H](OC)C(=O)[C@H](C)C[C@H](C)/C=C/C=C/C=C/1C` [Everolimus (RAD001)], 94.2 (inactive); in that of `O=C1Nc2ccc(I)cc2/C1=C/c1cc(Br)c(O)c(Br)c1`, 90.5 (inactive). The same measure, in the same setting: to `O=c1c(-c2ccc(O)cc2)coc2cc(O)ccc12` [Daidzein] belongs 109 (inactive); to `O=S(=O)(NCCNC/C=C/c1ccc(Br)cc1)c1cccc2cnccc12`, 93.1 (inactive); to `O=C(Nc1ccc(OC(F)(F)F)cc1)c1sccc1NCc1ccnc2ccccc12`, 86.6 (inactive). On the same count and under the same terms, to `N#C/C(=C\c1cc(Cl)cc(Cl)c1)c1cccnc1` belongs 101 (inactive); to `Nc1nc(Nc2ccc(S(N)(=O)=O)cc2)nn1C(=O)c1c(F)cccc1F`, 85.9 (inactive); to `O=S(=O)(c1cccc2cnccc12)N1CCCNCC1`, 110 (inactive). Turning to `NC1(Cc2ccc(Cl)cc2)CCN(c2ncnc3[nH]ccc23)CC1`, the gametocyte viability was 78.9 (inactive). On the same count and under the same terms, in the case of `COc1ccc(S(=O)(=O)N(C(C)=O)c2ccccc2/C=C/c2cc[n+]([O-])cc2)cc1` it was 112 (inactive); in that of `N#CC1(c2ccc(NC(=O)c3cccnc3NCc3ccncc3)cc2)CCCC1` [Apatinib (YN968D1)], 95.4 (inactive); in that of `CO[C@@H](C(=O)N1Cc2[nH]nc(NC(=O)c3ccc(N4CCN(C)CC4)cc3)c2C1)c1ccccc1`, 71.6 (inactive). With `CN([C@@H](Cc1ccc(OS(=O)(=O)c2cccc3cnccc23)cc1)C(=O)N1CCN(c2ccccc2)CC1)S(=O)(=O)c1cccc2cnccc12`, the gametocyte viability is 81.8 (inactive). Still for that read-out and setting: in the case of `CC[C@H](CO)Nc1nc(NCc2ccccc2)c2ncn(C(C)C)c2n1` [Roscovitine] it was 105 (inactive). Same read-out and setting: to `COc1cc2c(Oc3ccc4[nH]c(C)cc4c3F)ncnc2cc1OCCCN1CCCC1` [Cediranib (AZD2171)] belongs 90.7 (inactive); to `Cn1cc(C2=C(c3cn(CCCSC(=N)N)c4ccccc34)C(=O)NC2=O)c2ccccc21` [Ro 31-8220 mesylate], 78.9 (inactive).

Consider `CN1CC[C@H](c2c(O)cc(O)c3c(=O)cc(-c4ccccc4Cl)oc23)[C@H](O)C1` [Flavopiridol (Alvocidib)], for which the gametocyte viability is 122 (inactive). For `FC(F)(F)c1ccc(/C=C/c2nc(COc3ccc(CCCCn4ccnn4)cc3)co2)cc1` [Mubritinib (TAK 165)], the gametocyte viability was 104 (inactive). For the molecule `NC(=O)c1ccc(N(C(N)=O)c2c(F)cccc2F)nc1-c1ccc(F)cc1F`, the gametocyte viability is 103 (inactive). Same read-out and setting: in the case of `O=C(NC1CCNCC1)c1n[nH]cc1NC(=O)c1c(Cl)cccc1Cl` it was 69.7 (inactive). Same read-out and setting: to `Cc1cc(C(C)Nc2ccccc2)c2nc(N3CCOCC3)cc(=O)n2c1` (centres undefined) belongs 89 (inactive); to `CCCNC(=O)Nc1ccc(Oc2ncnc3cc(OC)c(OC)cc23)cc1Cl`, 104 (inactive). The same measure, in the same setting: to `Cc1c(CN2CCN(C(=O)[C@H](C)O)CC2)sc2c(N3CCOCC3)nc(-c3cnc(N)nc3)nc12` belongs 109 (inactive).

Source of the values: the supplement of paper PMC12297408.
